# Results taken from a collection of fitness landscapes (doi:10.1126/science.1257360).
# In all, about 140,000 sequences were measured (“enrichment ratio after two sorts for PhoP signalling”: median about 0, highest 2% from about 11 on). Shown is part of a subset that was picked to be rich in the highest values.
# B1: PhoQ; a variant is named by its letters at X, in order, P23837 (parent)
# chain: MKKLLRLFFPLSLRVRFLLATAAVVLVLSLAYGMVALIGYSVSFDKTTFRLLRGESNLFYTLAKWENNKLHVELPENIDKQSPTMTLIYDENGQLLWAQRDVPWLMKMIQPDWLKSNGFHEIEADVNDTSLLLSGDHSIQQQLQEVREDDDDAEMTHSVAVNVYPATSRMPKLTIVVVDTIPVELKSSYMVWSWFIYVLSANLLLVIPLLWVAAWWSLRPIEALAKEVRELEEHNRELLNPATTRELTSLVRNLNRLLKSERERYDKYRTTLTDLTHSLKTPLXXLQXXLRSLRSEKMSVSDAEPVMLEQISRISQQIGYYLHRASMRGGTLLSRELHPVAPLLDNLTSALNKVYQRKGVNISLDISPEISFVGEQNDFVEVMGNVLDNACKYCLEFVEISARQTDEHLYIVVEDDGPGIPLSKREVIFDRGQRVDTLRPGQGVGLAVAREITEQYEGKIVAGESMLGGARMEVIFGRQHSAPKDE
# Variants of: B1
# Experiment: enrichment ratio after two sorts for PhoP signalling (ratio (wild type AVST 3.29)); higher = more functional
# Conditions: with PhoP (E. coli)
row,Variant,enrichment ratio
1,NESI,≤ 0.25
2,PFYL,≤ 0.25
3,GFIL,≤ 0.25
4,INEF,≤ 0.25
5,MTNK,≤ 0.25
6,IERL,≤ 0.25
7,MGNR,≤ 0.25
8,FHQW,≤ 0.25
9,WMHQ,≤ 0.25
10,VIIW,≤ 0.25
11,SYIC,0.411
12,SDRC,≤ 0.25
13,SDIC,15.1
14,VCHE,≤ 0.25
15,GIRT,≤ 0.25
16,ASTM,12.3
17,ASGD,≤ 0.25
18,ASGM,22.7
19,ASAY,4.58
20,ASAM,20.2
21,ASWM,≤ 0.25
22,ASPM,0.773
23,ASDH,≤ 0.25
24,ASRM,≤ 0.25

row,Variant,enrichment ratio
1,TKYS,≤ 0.25
2,NHDM,≤ 0.25
3,KGIG,≤ 0.25
4,IWNF,≤ 0.25
5,ETES,≤ 0.25
6,IRLA,0.272
7,GMFY,≤ 0.25
8,FLEE,≤ 0.25
9,PCYL,≤ 0.25
10,FIHC,≤ 0.25
11,LFFW,≤ 0.25
12,TMQP,≤ 0.25
13,NMQS,≤ 0.25
14,KMQS,≤ 0.25
15,MMQI,≤ 0.25
16,TMQS,14.3
17,TMQI,12.3
18,KESH,≤ 0.25
19,VQMH,≤ 0.25
20,RVAL,≤ 0.25
21,WFSS,≤ 0.25
22,TFSK,≤ 0.25
23,TGSS,11
24,TFSS,11.4

row,Variant,enrichment ratio
1,CFSS,11.9
2,VFSS,≤ 0.25
3,LGDN,≤ 0.25
4,FQYK,≤ 0.25
5,KYSM,≤ 0.25
6,STSM,16.4
7,SISM,16
8,LTSM,≤ 0.25
9,SNSM,33.4
10,SNSF,10.8
11,SVRM,≤ 0.25
12,SVGM,9.35
13,ITSM,2.11
14,SVSM,13.3
15,SISF,10.7
16,HVDL,≤ 0.25
17,YFNP,≤ 0.25
18,PTIT,≤ 0.25
19,IFSN,≤ 0.25
20,KGDF,≤ 0.25
21,SSSM,14.8
22,SCSF,9.85
23,SQSM,15.9
24,NSSM,0.911

row,Variant,enrichment ratio
1,SMSF,5.95
2,SRSM,0.977
3,SSSF,10
4,SDSM,1.33
5,SMSM,12.4
6,SCSM,14.5
7,SMHF,≤ 0.25
8,FCSM,0.747
9,SGVE,≤ 0.25
10,SWGV,≤ 0.25
11,IDET,≤ 0.25
12,RIHD,≤ 0.25
13,LNHQ,≤ 0.25
14,IEMK,≤ 0.25
15,EVHQ,≤ 0.25
16,YTSM,1.02
17,KSSM,≤ 0.25
18,TTSM,14.8
19,SGSF,1.84
20,TVSM,37.3
21,TSSM,24.4
22,MMSM,7.2
23,SGSM,12.7
24,KQSM,≤ 0.25

row,Variant,enrichment ratio
1,SPSM,≤ 0.25
2,NVSM,≤ 0.25
3,KQAV,≤ 0.25
4,DAHD,≤ 0.25
5,QSHT,≤ 0.25
6,PIQW,≤ 0.25
7,FMCI,≤ 0.25
8,MYGI,≤ 0.25
9,ICFI,≤ 0.25
10,VCSA,≤ 0.25
11,YCHV,≤ 0.25
12,HSSA,≤ 0.25
13,SMEV,≤ 0.25
14,MVWM,0.553
15,GVAM,15.2
16,MVPM,≤ 0.25
17,GVTM,8.91
18,MVAM,39.4
19,GVAK,11.7
20,NVAK,≤ 0.25
21,MVAK,5.7
22,GVPM,≤ 0.25
23,SAME,0.508
24,WCYN,≤ 0.25

row,Variant,enrichment ratio
1,KFKF,≤ 0.25
2,GTRF,≤ 0.25
3,KSNL,≤ 0.25
4,TSNL,12.5
5,KSNN,≤ 0.25
6,LCNN,≤ 0.25
7,FSNL,≤ 0.25
8,TSNN,12.2
9,LVAI,≤ 0.25
10,NFCN,≤ 0.25
11,VEEF,≤ 0.25
12,TCSV,17.7
13,TCEF,13.2
14,TCAE,≤ 0.25
15,TCAH,11.7
16,KCAV,≤ 0.25
17,TCAV,13.4
18,VCAH,≤ 0.25
19,HVSV,≤ 0.25
20,KCEF,≤ 0.25
21,KCSV,≤ 0.25
22,KCAH,≤ 0.25
23,SLYY,≤ 0.25
24,DQFN,≤ 0.25

row,Variant,enrichment ratio
1,RPHE,≤ 0.25
2,SDPC,≤ 0.25
3,FRSR,≤ 0.25
4,TCGY,20.3
5,TCAS,12.2
6,TCLS,7.88
7,TCVP,≤ 0.25
8,TCLT,4.19
9,VCSM,3.67
10,TCLA,11.9
11,KCSM,≤ 0.25
12,FCAS,≤ 0.25
13,TCSM,18.9
14,KCAS,≤ 0.25
15,TCNY,9.63
16,RVLR,≤ 0.25
17,ENDI,≤ 0.25
18,MVRF,≤ 0.25
19,HGLK,≤ 0.25
20,GGGP,≤ 0.25
21,KHVK,≤ 0.25
22,TCMT,14.5
23,VCMT,≤ 0.25
24,KCAN,≤ 0.25

row,Variant,enrichment ratio
1,KCLK,≤ 0.25
2,FCAN,≤ 0.25
3,HVSC,≤ 0.25
4,TCIT,≤ 0.25
5,TCAN,25.6
6,FCLK,1.84
7,KCSC,≤ 0.25
8,TCLK,13.1
9,TCSC,12.3
10,NFFS,≤ 0.25
11,FFPR,≤ 0.25
12,DMHV,≤ 0.25
13,ETAR,≤ 0.25
14,KLGR,≤ 0.25
15,VCAQ,≤ 0.25
16,KCAQ,≤ 0.25
17,TCTW,10.8
18,TCYD,≤ 0.25
19,TCGD,20.3
20,LSTQ,≤ 0.25
21,KCSN,≤ 0.25
22,TCTQ,21.4
23,TCAQ,15.5
24,TCSN,20

row,Variant,enrichment ratio
1,TCDD,≤ 0.25
2,FCSN,≤ 0.25
3,HFQA,≤ 0.25
4,FHFW,≤ 0.25
5,KCDC,≤ 0.25
6,TKEF,≤ 0.25
7,SVFR,0.428
8,SAGS,3.14
9,SRYF,≤ 0.25
10,IHVG,≤ 0.25
11,LNTP,≤ 0.25
12,NEMN,≤ 0.25
13,TALV,10.2
14,EMAS,≤ 0.25
15,ESQI,≤ 0.25
16,FCSA,≤ 0.25
17,KCAK,≤ 0.25
18,TCSY,13.3
19,TCAK,11.2
20,TCGF,12.5
21,HVSY,≤ 0.25
22,TCSA,18.5
23,KCSY,≤ 0.25
24,VCAK,≤ 0.25

row,Variant,enrichment ratio
1,VEGF,≤ 0.25
2,TCHF,8.33
3,KCSA,≤ 0.25
4,YCQN,≤ 0.25
5,DLMC,≤ 0.25
6,PANG,≤ 0.25
7,THES,≤ 0.25
8,THGV,1.56
9,PMKY,≤ 0.25
10,TLGR,≤ 0.25
11,GLIF,≤ 0.25
12,TCWI,1.27
13,KCCL,≤ 0.25
14,ACGL,2.96
15,TCDS,1.7
16,FCSL,0.351
17,TCNS,16.1
18,TCCL,13.8
19,KCSL,≤ 0.25
20,ACSL,16.6
21,TCSL,16.4
22,GQSL,≤ 0.25
23,VECL,2.59
24,IIGM,≤ 0.25

row,Variant,enrichment ratio
1,QKHF,≤ 0.25
2,LRCK,≤ 0.25
3,NVPP,≤ 0.25
4,APIR,≤ 0.25
5,AWVY,≤ 0.25
6,ELQD,≤ 0.25
7,SGPP,≤ 0.25
8,HHVH,≤ 0.25
9,TICC,2.66
10,KPAP,≤ 0.25
11,AQWF,≤ 0.25
12,TCAT,14.5
13,TCSS,15
14,TCVA,≤ 0.25
15,TCYI,1.36
16,KCAY,≤ 0.25
17,TCSR,5.34
18,TCAY,14.1
19,TCSK,13.7
20,TCNT,7.62
21,FCSS,≤ 0.25
22,TCDT,≤ 0.25
23,KCSS,≤ 0.25
24,LFWM,≤ 0.25

row,Variant,enrichment ratio
1,NNTR,≤ 0.25
2,IGVH,≤ 0.25
3,WSVN,≤ 0.25
4,HDQK,≤ 0.25
5,LDIL,≤ 0.25
6,MIIK,≤ 0.25
7,VCLC,2.94
8,FCLC,7.16
9,TCNE,19.6
10,TCIE,≤ 0.25
11,VCLN,2.29
12,FCAG,≤ 0.25
13,TCLC,23.4
14,TCAG,12.5
15,KCAG,≤ 0.25
16,FCLN,3.94
17,TCLN,13.6
18,TCHE,≤ 0.25
19,FAWY,≤ 0.25
20,SDGA,≤ 0.25
21,GPWK,≤ 0.25
22,LRLK,≤ 0.25
23,SNTI,10.1
24,MHKW,≤ 0.25

row,Variant,enrichment ratio
1,IAWT,≤ 0.25
2,DASW,≤ 0.25
3,TCEG,≤ 0.25
4,GWNG,≤ 0.25
5,QLVN,≤ 0.25
6,FINA,≤ 0.25
7,ENVY,≤ 0.25
8,TCSG,26.2
9,VEGI,≤ 0.25
10,TCIL,≤ 0.25
11,TCNL,4.28
12,TCGL,13.5
13,VCSG,0.44
14,TCGI,25
15,GMGI,≤ 0.25
16,TCSI,23.8
17,KCSG,≤ 0.25
18,FCSI,≤ 0.25
19,KCSI,≤ 0.25
